This is part of a sample that, as a whole, favours compounds with a hit. Of some 83,000 tested, about 20% had one in any assay.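 Growth was measured after 48 h exposure to one concentration of compound in 96-well plates. Values under 10 count as active.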 Activity calls are given as the source filed them.
test system: CAKI-1 renal; assay: NCI-60 one-dose screen, 48 h (100 = growth as untreated, 0 = no growth, -100 = all killed); settings: 10 µM

Row | SMILES | growth
1 | Cc1ccc(/C=C/C(=O)c2ccc(NC(=O)CSc3nnc(-c4c[nH]c5ccccc45)n3-c3ccccc3)cc2)cc1 | 80.6% (inactive)
2 | CCCn1c(O)c(N=Nc2nc(-c3cc4ccccc4oc3=O)cs2)c2cc(Br)ccc21 | 96.4% (inactive)
3 | COc1ccc2[nH]c(=O)c(CSc3nccc(-c4ccc(Cl)cc4)n3)cc2c1 | -75.9% (active)
4 | COc1cc(/C=C/C(=O)c2cc(OC)c(OC)c(OC)c2)ccc1Oc1nc(Nc2ccc(F)cc2)nc(N(C)C)n1 | 11.5% (inactive)
5 | c1ccc(C(=C(c2ccc(OCCN3CCCCC3)cc2)c2ccc(OCCN3CCCCC3)cc2)C2CCCC2)cc1 | 76.1% (inactive)
6 | Cc1ccc(/C=C(\C#N)n2nnc3c(F)cccc32)cc1 | 21.8% (inactive)
7 | O=C1Nc2ccc(F)cc2/C1=C/c1cccc(OCc2ccccn2)c1 | 17.2% (inactive)
8 | Cc1ccc(-c2cc(C(=O)N=Nc3c(O)[nH]c4ccc(Br)cc34)c3ccccc3n2)cc1 | 73.6% (inactive)
9 | Cc1cc(C)nc(NS(=O)(=O)c2ccc(N/C(N)=N/c3nccc(-c4ccccc4)n3)cc2)n1 | 43.6% (inactive)
10 | COc1ccc(NC(=O)Nc2ccc(OCC(=O)N=Nc3c(O)[nH]c4ccc([N+](=O)[O-])cc34)cc2)cc1 | 92.5% (inactive)
11 | COc1ccc(-c2nc(Nc3ccccc3S(N)(=O)=O)c3ccccc3n2)cc1 | 7.47% (active)
12 | CCCCCc1ccc(S(=O)(=O)N(C(C)=O)c2cc(-c3csc(N(C)C(C)=O)n3)ccc2N2CCN(C)CC2)cc1 | 31.8% (inactive)
13 | NS(=O)(=O)c1ccc(N=Nc2c(O)n(CC(=O)Nc3ccccc3Br)c3ccccc23)cc1 | 23.7% (inactive)
14 | CN(C)c1nc(NCCNS(=O)(=O)c2ccc(C(=O)/C=C/c3ccccc3)cc2)nc(Nc2ccc(F)cc2)n1 | 38.1% (inactive)
15 | CC1=C2C(=C[C@@](C)(COCOCCCl)[C@@H]2O)C(=O)[C@](C)(O)C12CC2 | -14.7% (active)
16 | COC[C@@H](CC(C)C)N=C1NC(=O)/C(=C/c2ccc3ncoc3c2)N1 | 6.77% (active)
17 | CC1=C2C(=C[C@@](C)(CO)[C@@H]2O)/C(=N\N)[C@](C)(O)C12CC2 | 1.03% (active)

Row | SMILES | growth
18 | CN1CCc2c(sc3ncnc(N/N=C/c4ccc5ccccc5c4)c23)C1 | 78.2% (inactive)
19 | Cc1cccc(-c2nc(Nc3ccccc3C(=O)O)c3ccccc3n2)c1 | 52.4% (inactive)
20 | COc1ccc2[nH]c(O)c(N=NC(=O)COc3ccc(NC(=O)Nc4ccc(Cl)cc4)cc3)c2c1 | 99.7% (inactive)
21 | CN1CCN(Cc2ccc(NC(=O)c3cncc(C#Cc4cnc5ccc(N[C@H]6CCOC6)nn45)c3)cc2C(F)(F)F)CC1 | -96.7% (active)
22 | N#Cc1c(Cl)nc(SCc2ccc(F)cc2)nc1-c1ccc(F)cc1 | 94.9% (inactive)
23 | CONC[C@]1(C)C=C2C(=O)[C@](C)(O)C3(CC3)C(C)=C2[C@H]1O | -0.623% (active)
24 | CCCCOc1ccc(Nc2nc3ccccc3nc2Nc2ccc(OCCCC)cc2)cc1 | 91.8% (inactive)
25 | C=C1CCC2C3(C)COC(c4cccc(F)c4)OC3CCC2(C)C1CC(O)C1=CCOC1=O (stereo not drawn) | 74.7% (inactive)
26 | COc1ccc(/C=N/N=C(\C)c2ccc3c(c2)Nc2ccccc2S3)cc1O | 55.1% (inactive)
27 | O=S(=O)(Nc1ncccn1)c1ccc(-n2c(-c3ccc(Br)cc3)nc(-c3ccccc3)c2-c2ccccc2)cc1 | 23.7% (inactive)
28 | C[C@H]1[C@H](C)CC[C@]2(COC(=O)CCC(=O)NCC#CCN3CCNCC3)CC[C@]3(C)C(=CC[C@@H]4[C@@]5(C)CCCNC(C)(C)[C@@H]5CC[C@]43C)[C@H]12 | 49.1% (inactive)
29 | CN1CCN(Cc2ccc(C(=O)Nc3cccc(Nc4ccc5c(O)cccc5n4)c3)cc2C(F)(F)F)CC1 | -38.3% (active)
30 | CC(=O)Nc1ccc(-c2cn(-c3cccc(C(=O)Nc4cccc(OC(F)(F)F)c4)c3)nn2)cn1 | 94.5% (inactive)
31 | CCOC(=O)C1=C(N)N(c2ccccc2)C2=C(C(=O)CC(C)(C)C2)C1c1ccccc1OC (stereo not drawn) | 97.2% (inactive)
32 | O=c1[nH]c2ccccc2cc1CSc1ccc(Nc2nccc(-c3ccc(C(F)(F)F)cc3)n2)cc1 | 12.7% (inactive)
33 | COC(=O)C[C@](O)(CCCC(C)(C)O)C(=O)O[C@H]1C(OC)=C[C@@]23CCC(=O)N2CCc2cc4c(cc2[C@@H]13)OCO4 | 94.3% (inactive)

From PubChem BioAssay (NCI)
